Screening results from PubChem BioAssay.
In the library only some 0.37% were active in any assay of this set; here they are far more common.
Rab2 wt GTP: changes GTP binding to wildtype dog Rab2A, up or down. P61105. 0.19% of 190,000 active. GST-Rab2 wt beads, Bodipy-GTP binding, flow cytometry. GTP binding activity, % at 10 µM. AID 760;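 active means GTP binding activity at least 20 points away from 100%, either lowered or raised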
Rac1 wt modul: alters GTP binding to wildtype human Rac1. GTP binding activity (% of control), % at 10 µM. AID 757. P63000. 0.27% of 190,000 active. GST-Rac1 beads, fluorescent GTP binding, flow cytometry; actives lie on both sides; 0 = cold GTP competed, 100 = untreated;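 active means GTP binding activity at least 20 points away from the 100% control level, either lower or higher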
Rab7 wt modul: modulators of GTP binding to dog Rab7 wildtype GTPase; GST-Rab7 beads, fluorescent GTP binding, flow cytometry; actives lie on both sides; untreated = 100%, excess cold GTP = 0%; GTP binding activity (percent of control), % at 10 µM; 0.055% of 190,000 active;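 active means fluorescent GTP binding to Rab7 beads changed by at least 20 points from the 100% baseline, either direction, mostly lower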;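 further: median green fluorescence of bound Bodipy-FL-GTP per Rab7 bead population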
Rac1 mut GTP: modulators of GTP binding to human Rac1 activated mutant; AID 764; GST-Rac1 activated beads, fluorescent GTP binding, flow cytometry; actives lie on both sides; 100% means binding = to untreated wells; percent activity (GTP binding), % at 10 µM; 0.11% of 190,000 active; P63000;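 active means GTP binding at least 20 percentage points away from the 100% baseline, in either direction, so actives lie on both sides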
Cdc42 wt GTP: modulators (inhibitors or activators) of GTP binding to human Cdc42 wildtype; GST-Cdc42 beads, Bodipy-GTP binding, flow cytometry; actives lie on both sides; P60953; percent activity (GTP binding), % at 10 µM; 0.2% of 190,000 active;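 active means percent activity GTP binding at least 20 points away from the 100% baseline, either down as inhibitor or up as activator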;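 further: median bead fluorescence of bound Bodipy-FL-GTP at 100 nM; below 100% means less GTP binding so inhibitor and above means activator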
Target sequence (P60953 whole entry, looked up): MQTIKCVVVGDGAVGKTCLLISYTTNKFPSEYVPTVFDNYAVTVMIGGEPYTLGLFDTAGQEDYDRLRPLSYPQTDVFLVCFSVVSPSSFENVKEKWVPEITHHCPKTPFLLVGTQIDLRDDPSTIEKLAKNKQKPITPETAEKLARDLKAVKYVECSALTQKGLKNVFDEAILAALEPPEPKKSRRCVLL
HRas wt GTP: changes GTP binding to wildtype human HRas | GST-Ras wt beads, Bodipy-FL-GTP binding, flow cytometry; actives lie on both sides | P01112 | GTP binding activity, % at 10 µM | 0.14% of 190,000 active;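 active means GTP binding activity at least 20% away from the 100% baseline, either lowered as inhibitor or raised as activator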
Target sequence (P01112 whole entry, looked up): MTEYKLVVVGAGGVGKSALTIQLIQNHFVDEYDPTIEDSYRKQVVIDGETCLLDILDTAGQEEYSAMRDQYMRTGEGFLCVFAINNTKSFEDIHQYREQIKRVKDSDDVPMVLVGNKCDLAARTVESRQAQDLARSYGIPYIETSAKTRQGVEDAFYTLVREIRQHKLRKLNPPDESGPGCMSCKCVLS
Numbers stand for hits; 0 = inactive; [ ] = dose if it differs, or a comment.

SMILES	Rab2 wt GTP	Rac1 wt modul	Rab7 wt modul	Rac1 mut GTP	Cdc42 wt GTP	HRas wt GTP
Cc1nnc(NC(=O)CSc2ccc3nnc(-c4ccccn4)n3n2)s1	0	0	0	0	0	0
COc1ccc(OC)c(S(=O)(=O)Nc2ccc(O)c(Sc3ncn[nH]3)c2)c1	35.0	31.0	21.0	36.0	36.0	39.0
O=C1CC(c2ccc(F)cc2)Sc2ccccc2N1 (configuration not stated)	0	129.0[activator]	0	0	0	0
CC1=C(C(=O)OC(C)C)C(c2ccccc2)NC(=S)N1C (configuration not stated)	0	0	0	0	0	0
CCN1/C(=C\C=C2\C(=O)N(c3ccccc3)C(=S)N2C)Sc2ccccc21	0	0	0	0	0	78.0
NC(=O)NOCc1ncc(C(F)(F)F)cc1Cl	0	120.0[activator]	0	0	0	0
COc1cccc(CN2CCNC(=O)C2CC(=O)N(Cc2cnn(C)c2)C(C)C)c1 (configuration not stated)	0	0	0	0	0	0
CCN(CC)CCn1c2ccccc2c2cnc(N)c(C#N)c21	0	0	0	0	0	0
COc1ccccc1CNC(=O)c1c(N)n(CCCN2CCOCC2)c2nc3ccccc3nc12	0	78.0	0	0	0	0
COc1ccc(-c2c(C#N)c(N)nc3c2CCc2ccccc2-3)cc1OC	0	0	0	0	0	0
CCCCNC(=O)CSc1nc2ccsc2c(=O)n1CCCC(=O)NCCc1ccc(S(N)(=O)=O)cc1	0	0	0	0	0	0
CCSCCc1nnc(NC(=O)Nc2cccc(C(F)(F)F)c2)s1	0	0	0	0	0	0
Cc1ccc(/C=C/S(=O)(=O)NCc2ccc(F)cc2)cc1	0	0	0	0	0	0
COc1ccc(CCn2c(C(C)C)nc3c(c(=O)c4ccccc4n3C)c2=O)cc1	77.0	0	0	0	0	0
Cc1ccccc1OCCn1cc(C(=O)O)c2ccccc21	126.0[activator]	151.0[activator]	122.0[activator]	128.0[activator]	123.0[activator]	124.0[activator]
O=S1(=O)N=C(N(CCO)/N=C/c2ccncc2)c2ccccc21	66.0	56.0	0	76.0	64.0	67.0
Cc1ccc(NC(=O)Nc2ccnc(-c3cccnc3)n2)cc1	64	0	0	0	65	67
CCOc1ccc(S(=O)(=O)Nc2ccc(O)c(Sc3ncn[nH]3)c2)cc1	0	0	0	0	0	0
Cc1cc(NC(=O)Nc2ccccc2F)ccc1Br	0	0	0	0	0	0
COc1ccc(-c2nn(-c3ccccc3)cc2/C=C/C(=O)N2CCN(c3ccccn3)CC2)cc1	0	0	0	0	0	0
O=C(O)c1cccc(NC(=S)N/N=C/c2ccccc2OCc2ccc(Br)cc2)c1	0	0	0	0	0	0
CCOC(=O)C1=C(C)OC(N)=C(C#N)C1c1cc2c(cc1[N+](=O)[O-])OCO2 (configuration not stated)	0	0	0	0	0	0
COc1ccc(N(C)C2=NS(=O)(=O)c3ccccc32)cc1	0	0	0	0	0	0
Cn1c(NNC(=O)C2CCCCC2)cc(=O)n(C)c1=O	0	0	0	0	0	0
COc1ccc(-c2cnnn2-c2ccc(NC(=O)c3ccc(S(=O)(=O)N4CCCCC4)cc3)cc2)cc1	0	0	0	0	0	0
SMILES	Rab2 wt GTP	Rac1 wt modul	Rab7 wt modul	Rac1 mut GTP	Cdc42 wt GTP	HRas wt GTP
Oc1ccc(N=Cc2cc(Br)c(N3CCOCC3)o2)cc1	0	0	0	0	0	0
Cc1ccc(CN2CCN(Cc3cccn3-c3nccs3)CC2CCO)cc1 (configuration not stated)	0	0	0	0	0	0
COc1cccc(-c2cc(C(F)(F)F)c(C#N)c(=O)[nH]2)c1	78.0	0	0	77.0	0	0
NS(=O)(=O)c1ccc(NC(=O)CN2C(=O)C3C4C=CC(C4)C3C2=O)cc1 (configuration not stated)	0	0	0	0	0	0
O=C(CN1C(=O)C2C3c4ccccc4C(c4ccccc43)C2C1=O)Nc1cccc(C(=O)O)c1 (configuration not stated)	127[activator]	130[activator]	145[activator]	155[activator]	125[activator]	124[activator]
COCCn1c(=S)[nH]c2cc(C(=O)N3CCc4ccccc4C3)ccc2c1=O	0	124.0[activator]	0	0	0	0
Cc1cc(C)nc(NS(=O)(=O)c2ccc(N/C=C/C(=O)c3ccc(Cl)cc3)cc2)n1	0	0	0	0	0	0
CC(=O)Nc1ccc(-n2nnnc2SCC(=O)NCc2cccs2)cc1	0	0	0	0	0	0
Cc1ccc(-n2c(=O)cc(N3CCN(C(=O)c4ccco4)CC3)[nH]c2=O)cc1	0	121.0[activator]	0	0	0	0
Cn1cccc1/C=C1\SC(=S)N(NC(=O)c2ccccc2Cl)C1=O	0	78.0	0	0	0	0
Cc1c(Cl)c([N+](=O)[O-])nn1Cc1ccc(C(=O)N/N=C\c2ccccn2)o1	0	75.0	0	0	0	0
Cc1c(Cl)cccc1NS(=O)(=O)c1ccc2c(c1)C1C=CCC1C(c1ccc(C(=O)O)cc1)N2 (configuration not stated)	0	0	0	73	78	0
O=[N+]([O-])c1cc2oc3c(c2c(C=NCc2ccccc2)c1O)CCCC3	76.0	73.0	78.0	74.0	74.0	79.0
COc1ccc(C(=O)/C=C/Nc2ccc(S(=O)(=O)Nc3nc(C)cc(C)n3)cc2)cc1OC	0	79.0	0	0	0	0
N#Cc1c(Nc2ccccc2)c(/C=N/N=C/c2ccccc2)c[nH]c1=O	0	75.0	0	0	0	76.0
O=C(COc1ccccc1/C=C\c1[nH]c(=O)[nH]c(=O)c1[N+](=O)[O-])Nc1ccccc1	77	79	0	77	73	79
COCCN(C(=O)CCc1nnc(CCc2c[nH]c3ccccc23)o1)C(C)C	0	0	0	0	0	0
O=C(CSc1ccc2nnc(-c3cccc(F)c3)n2n1)N1CCCc2ccccc21	0	79	0	0	0	0
Cc1ccc2c(c1)c1nnc(SCC(=O)Nc3cccc(Cl)c3C)nc1n2CC(=O)O	0	74.0	0	0	0	0
CC(C)(C)C1CCc2onc(C(=O)NC3CCCC3)c2C1 (configuration not stated)	0	0	0	0	0	0
COc1ccc(Nc2nc(-c3c(C)nc4ncccn34)cs2)cc1	76.0	65.0	0	0	76.0	77.0
C/C(=N\Nc1ccc(C(=O)O)cc1)c1ccc(-n2ccnc2)cc1	0	0	0	0	0	0
Cc1nc(-c2cnn(-c3ccccc3)c2)c2cc(C)oc2n1	75	77	0	79	70	72
O=c1c2ccccc2nc2ccc(NCc3cccs3)nn12	74.0	74.0	0	0	76.0	79.0
